# Screening data as filed in PubChem.
# This is one part of a sample in which hits are shown more often than they occur.
# Cycloheximide cs = counter-screen for Shiga toxin inhibitors: cycloheximide protein synthesis inhibition; max response, %; cell reporter, cycloheximide protein synthesis inhibition counterscreen; 300,000 compounds, 12% hits; in the data active = max response mostly above about 13%, no sharp cut-off; inactive = mostly below about 14%; note: read at 38.3 µM for the half of the compounds with a filed dose; 0% is about no effect
# AmpC no deterg = AmpC beta-lactamase inhibition without detergent; P00811; AmpC nitrocefin hydrolysis, absorbance 480 nm, 0.0001% Triton; Potency, µM (titrated, usually from 57.1 µM), without a hit: at the highest dose activity change, negative = inhibition, actives largely listed as inhibitors; 330,000 compounds, 0.52% hits;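 note: potency is the fitted concentration of half-maximal effect; plate controls were no compound for no effect and no enzyme for full effect; nearly all actives have a fitted effect of over 20% in size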
# Target sequence (P00811 whole entry, looked up): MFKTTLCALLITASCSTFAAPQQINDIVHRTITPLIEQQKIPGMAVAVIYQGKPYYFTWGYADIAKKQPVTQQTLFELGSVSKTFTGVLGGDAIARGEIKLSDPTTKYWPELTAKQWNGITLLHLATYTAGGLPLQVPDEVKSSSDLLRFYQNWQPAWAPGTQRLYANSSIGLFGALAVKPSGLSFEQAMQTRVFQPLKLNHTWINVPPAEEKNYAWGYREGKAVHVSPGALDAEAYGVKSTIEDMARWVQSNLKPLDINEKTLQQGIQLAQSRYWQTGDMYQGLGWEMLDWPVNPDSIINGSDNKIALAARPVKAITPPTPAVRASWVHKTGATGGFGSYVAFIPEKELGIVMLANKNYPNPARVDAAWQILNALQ
#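 20 mM phosphate pH 7.0 + 0.01% (detergent screen) or 0.0001% Triton X-100; 5.3 nM AmpC reagent; cpd preinc 15 min RT; nitrocefin (800 uM stock) to start; A480 q20 s × 4 min; Activity was normalised to no-enzyme and no-compound control wells.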
# AmpC detergent = AmpC beta-lactamase inhibition with detergent present. P00811. AmpC hydrolysis of nitrocefin, absorbance 480 nm, 0.01% Triton. Potency, µM (top dose mostly 114 µM), for inactives: at the top dose activity change, negative = inhibition, actives largely listed as inhibitors. 370,000 compounds, 0.041% hits;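 note: potency is the fitted concentration of half-maximal effect; 0% = no-compound wells and -100% = no-enzyme wells; nearly all actives have a fitted effect of over 25% in size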
#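 20 mM phosphate pH 7.0 + 0.01% (detergent screen) or 0.0001% Triton X-100; 5.3 nM AmpC reagent; cpd preinc 15 min RT; nitrocefin (800 uM stock) to start; A480 q20 s × 4 min; Activity was normalised to no-enzyme and no-compound control wells.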
# Shiga inhibitor = inhibitors of Shiga toxin in Vero cells; Vero cells, Shiga toxin protein synthesis inhibition reporter; inhibition, % at 38.7 µM; 290,000 compounds, 9.2% hits; AID 2315; in the data active = inhibition mostly above about 28%, no sharp cut-off; inactive = mostly below about 43%; note: 0% is about no effect
# NS1 inh = inhibitors of influenza NS1 protein function | Potency, µM (titrated, usually from 46.1 µM), for inactives: top-dose activity, positive = more growth | 270,000 compounds, 0.4% hits | AID 2326; calls by dose curve; note: potency is the fitted concentration of half-maximal effect; actives are rising curves; nearly all actives have a fitted effect of over 50% in size
#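 Growth recovery, yeast-based: influenza A NS1 expressed in S. cerevisiae causes slow growth, and suppressors are detected by OD600. The parent strain without NS1 is used as positive control.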
# Starred values were filed as active, the others as inactive; ? = inconclusive; / = no result given; + = active, no number; [ ] = dose if it differs, or a comment. Unless noted, calls come from the whole dose curve; as a rule, active = well fitted curve in the direction sought with a large enough effect; inconclusive = small, poorly fitted or top-dose-only effect, or another doubt; inactive = no such curve, though single readings can be large; an effect the other way counts as inactive or inconclusive.
SMILES,Cycloheximide cs,AmpC no deterg,AmpC detergent,Shiga inhibitor,NS1 inh
COc1ccc(C(=O)Nc2ccc(C(=O)OCC(=O)c3ccccc3)cc2)cc1,18.8*,-17.2%,6.6%,39.5,9.9%
Cc1cc(/C=C2\SC(N)=NC2=O)c(C)n1-c1ccc(F)cc1,19.9*,-38.0%,-7.4%,16.0,-1.5%
FC(F)Oc1ccc(-c2csc(NNC3=NCCCCC3)n2)cc1,21.3*,2.9%,8.4%,34.7,/
Cc1nn2c(-c3cccc(NC(=O)c4ccco4)c3)nnc2c2ccccc12,22.4*,326.0%,?,0.0,-42.5%
CCOC(=O)N1CCN(C(=O)COc2cc(C)c(Cl)c(C)c2)CC1,-0.9,142.4%,3.4%,-2.6,-8.1%
O=C(c1cccc(Cl)c1)N1CCC(N2CCC(C(=O)N3CCCC3)CC2)CC1,21.1*,92.0%,-4.1%,-0.7,-9.2%
CC(/C=C/c1ccccc1)=N/NC(=O)c1nc2nc(C)cc(C)n2n1,1.3,-18.1%,8.9%,29.0,/
Cc1ccc(NC(=O)C2=C(c3ccccc3)S(=O)(=O)CCS2(=O)=O)cc1,34.1*,-19.9%,-8.5%,21.6,/
O=C1c2cccc3c(O)ccc(c23)C(=O)N1c1ccc(Cl)cc1,105.1*,-16.2%,1.5%,+,17.1%
Cc1cc(C)c(C(N)=O)c(Nc2ccc3c(c2)OCCO3)n1,9.9,-2.4%,?,13.4,3.5%
Cc1ccsc1/C=N/Nc1nc2ccccc2[nH]1,43.5*,-45.1%,-7.5%,+,-21.8%
COC(=O)c1ccc(NC(=O)CC(=O)Nc2ccc(C(=O)OC)cc2)cc1,-1.2,-3.3%,1.7%,-3.4,5.6%
c1nc2nc(Nc3ccc(N4CCOCC4)cc3)nc(NC3CCCCC3)c2[nH]1,-11.6,/,/,-24.2,/
CCOc1c(Cl)cc(C(=O)Nc2cccc(C(=O)O)c2)cc1Cl,43.3*,-25.9%,3.0%,69.3*,-1.2%
O=C(Nc1ccc(Nc2ccccc2)cc1)c1ccc(F)cc1,36.0*,-32.1%,3.8%,33.1*,-37.0%
COc1ccc(Cl)cc1NC(=O)CSc1nccn1Cc1ccco1,/,/,3.5%,/,/
COCCCn1nnnc1SCC(=O)Nc1nc2ccccc2s1,10.5,-21.0%,-2.3%,-3.7,6.6%
Cc1[nH]c2ccccc2c1/C=N/Nc1nc(Nc2ccc(F)cc2)nc(N2CCOCC2)n1,9.6,?,-1.6%,1.7,11.8%
COc1ccc2c(c1)CN(C)S(=O)(=O)c1ccccc1-2,/,-16.2%,/,/,/
Cc1cc(Cl)ccc1OCCCC(=O)N1CCCCC1,34.8*,80.8%,2.0%,37.2,-45.6%
O=c1[nH][nH]c2cc(=O)n(-c3cccc(C(F)(F)F)c3)nc12,5.5,20µM*,2.3%,-2.7,/
CCc1ccc(OCC(=O)Nc2ccc3oc(=O)ccc3c2)cc1,1.9,-29.2%,-13.6%,-3.2,-2.6%
CCOc1ccc(NC(=O)C(NS(=O)(=O)c2ccc3c(c2)CCN3C(C)=O)C(C)C)cc1 (stereo not drawn),/,/,1.7%,/,/
COc1cccc(CSc2nnc(-c3ccco3)n2C)c1,39.6*,-0.8%,-11.5%,41.5,-69.5%
Cc1cc(C)cc(OC(=O)CCN2C(=O)c3ccccc3C2=O)c1,-0.8,-20.5%,?,7.8,-11.0%
SMILES,Cycloheximide cs,AmpC no deterg,AmpC detergent,Shiga inhibitor,NS1 inh
Cc1cc(C)nc(NC(=O)COc2ccc(Cl)cc2)c1,/,/,/,/,-21.2%
O=c1cc(CNc2cc(C(F)(F)F)cc(C(F)(F)F)c2)nc2sccn12,-2.6,14.0%,?,-11.4,-27.0%
Cn1c(CSc2nc3ccccc3s2)nc2ccccc21,39.1*,-20.2%,1.8%,77.4*,-62.8%
COc1ccccc1NC(=O)c1cc2ccc(O)cc2o/c1=N\O,22.5,?,-2.6%,59.7,6.0%
Cc1c(C)c(C)c2[nH]c(-c3ccc4c(c3)OCO4)nc2c1C,26.9*,-15.5%,0.2%,68.0*,-31.9%
Cc1cc(/C=C(\C#N)C(=O)OCC#N)c(C)n1CC(C)C,28.1*,-21.1%,0.7%,59.5*,-10.2%
c1ccc(CCNc2ccccn2)nc1,/,/,/,/,-0.3%
N#C/C(=C\c1ccc(N2CCOCC2)o1)c1nc2ccccc2[nH]1,48.6*,5.8%,-13.3%,121.3*,-7.8%
CCC(=O)Nc1ccc(Oc2ccc3c(c2)C(=O)NC3=O)cc1,-1.2,-21.6%,-21.0%,-9.0,-2.1%[9.22 µM]
Cc1ccccc1OCc1nc(C#N)c(N2CCCC2)o1,4.0,-2.8%,?,37.3,-9.1%
CC(C)(C)OC(=O)N1CCC(c2c(C(=O)N3CCN(C(=O)c4ccco4)CC3)cnn2-c2ccccc2)CC1,/,/,12.0%,/,/
COc1ccccc1C(=O)NC(=S)N1CCc2ccccc21,2.7,-8.1%[2.29 µM],1.2%,7.2,7.6%
COc1ccc(-n2c(COc3ccc4ccccc4c3)nnc2SCC(=O)NCc2ccco2)cc1,31.0,16.2%,-0.6%,58.2,26.2%
CC(C)[C@H]1COCCS(=O)(=O)N1Cc1ccccc1-c1ccccc1,/,32.8%,/,/,/
Cc1cnc2c(c1SCC(=O)N(C)c1ccccc1)c(=O)n(C)c(=O)n2C,/,/,4.0%,/,/
O=C(CSc1nnc(-c2ccc(F)cc2)o1)Nc1ccc(S(=O)(=O)N2CCCCCC2)cc1,-5.0,-36.7%,?,-19.3,4.3%
Cc1ccc(N(Cc2cc(=O)[nH]c3ccccc23)C(=O)CCl)c(C)c1,0.6,-21.5%,1.3%,-11.1,-3.2%
O=C(Nc1cccc(S(=O)(=O)N2CCCCC2)c1)c1ccccn1,26.9*,-10.5%,4.3%,25.7,/
COC(=O)N1C(=O)[C@](Cc2ccccc2)(c2ccccc2)N1C(=O)OC,21.0*,-28.9%,0.5%,5.2,14.2%
CCN(CC)c1ccc(C(=O)Nn2cnc3ccccc3c2=O)cc1,35.0*,-11.0%,2.0%,75.8*,-4.6%
CCCSc1nc(=O)n2cc(C)ccc2n1,33.0*,-9.2%,4.9%,57.1*,4.4%
CCCCCCCC/C=C/CCCCCCCC(=O)NCCOP(=O)(O)O,-4.8,/,/,-1.1,/
CN(C)/C=N/C(=S)Nc1ccc(Cl)c(Cl)c1,40.4*,-2.9%,8.4%,111.5*,-3.4%
CCN1C/C(=C/c2sccc2C)c2nc3ccccc3c(C(=O)O)c2C1,11.0,17.8%,-9.7%,-11.2,2.4%
CSc1ccccc1-c1nnc(-c2ccccc2)o1,59.2*,-23.6%,-9.2%,94.8*,-10.8%
SMILES,Cycloheximide cs,AmpC no deterg,AmpC detergent,Shiga inhibitor,NS1 inh
O=C(/C=C/c1ccncc1)c1ccc2c(c1)OCCO2,19.9*,3.8%,2.5%,27.2,-4.6%
CN(C)CCCN(C(=O)c1ccc2c(c1)OCCO2)c1nc2ccc(Cl)cc2s1,14.5*,140.3%,-9.8%,35.8,-6.8%
O=C(C1CCN(S(=O)(=O)c2cccc3cccnc23)CC1)N1CCN(c2ccc(Cl)cc2)CC1,-5.8,52.6%,?,-3.8,15.5%
Cc1ccc(/C=N/Nc2ccc(F)cc2F)s1,37.4*,-53.3%,-17.3%,91.0*,-6.1%
CC(OC(=O)/C(C#N)=C/c1ccco1)C(=O)N(C)c1ccccc1 (stereo not drawn),/,-10.2%,/,/,/
CSc1ncnc2c1cnn2-c1ccc(C)cc1C,34.9*,-9.6%,6.1%,139.5*,/
Cc1ccccc1C(=O)Nc1ccc(OCc2cc(=O)n3cccc(C)c3n2)cc1,/,/,4.2%,/,/
CCCc1cc(=O)oc2cc(OCC(=O)Nc3ccc(S(N)(=O)=O)cc3)ccc12,-0.6,28.2µM*,56.2µM*,-3.4,7.6%
